In the supplement of paper PMC10849652:
About 7,900 targets were measured; listed, in parts, are those with a hit and a random draw of the rest. About 0.6% of all pairs of compound and target were hits. Values without a mark were called inactive.

Key:
Assay in all cases: log2 fold change, soluble protein after heating vs DMSO (PISA); higher = thermal stabilisation; K562 cells, 10 uM, 30 min; active = over 0.2 and 3.5 SD of the protein, either way, in both replicates (recomputed)
bafetinib = compound: Cc1ccc(NC(=O)c2ccc(CN3CC[C@H](N(C)C)C3)c(C(F)(F)F)c2)cc1Nc1nccc(-c2cncnc2)n1 [bafetinib]
In short: (§1)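 Values are thermal stability changes relative to control samples and are taken from duplicates. They are stated as log2 fold changes. Before quantification by TMTpro 16plex LC-MS/MS with equalised channel sums, K562 cells at 2×10^6 cells/mL were treated with 10 μM compound for 30 min, heated in aliquots for 3 min across 48°C-58°C, pooled, extracted in PBS with 0.5% NP-40 at 4°C, and centrifuged at 21,000xg for 90 min to give the soluble supernatant.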

[1] = compound: Cc1cccc(CC(=O)N2CCc3c2ccc(-c2cn(C)c4ncnc(N)c24)c3F)n1
In short: as §1

nilotinib = compound: Cc1cn(-c2cc(NC(=O)c3ccc(C)c(Nc4nccc(-c5cccnc5)n4)c3)cc(C(F)(F)F)c2)cn1 [nilotinib]
In short: as §1

[2] = compound: Cc1nc(Nc2n[nH]c3c2CN(C(=O)N[C@H](CN(C)C)c2ccccc2)C3(C)C)c2sccc2n1
In short: as §1

dasatinib = compound: Cc1nc(Nc2ncc(C(=O)Nc3c(C)cccc3Cl)s2)cc(N2CCN(CCO)CC2)n1 [dasatinib]
In short: as §1

[3] = compound: Cc1ncc(-c2ccnc(Nc3ccc(S(C)(=O)=O)cc3)n2)n1C(C)C
In short: as §1

[4] = compound: Cn1cc(-c2ccc3c(c2)CCN3C(=O)Cc2cccc(C(F)(F)F)c2)c2c(N)ncnc21
In short: as §1

[5] = compound: Cn1cc(-c2ccc3nnc(C(F)(F)c4ccc5ncccc5c4)n3n2)cn1
In short: as §1

tipifarnib = compound: Cn1cncc1[C@@](N)(c1ccc(Cl)cc1)c1ccc2c(c1)c(-c1cccc(Cl)c1)cc(=O)n2C [tipifarnib]
In short: as §1

mubritinib = compound: FC(F)(F)c1ccc(/C=C/c2nc(COc3ccc(CCCCn4ccnn4)cc3)co2)cc1 [mubritinib]
In short: as §1

[6] = compound: NC(=O)Nc1cc(-c2cccc(F)c2)sc1C(=O)N[C@H]1CCCNC1
In short: as §1

[7] = compound: NC(=O)c1cnc(N[C@@H]2CCCC[C@@H]2N)nc1Nc1cccc(-n2nccn2)c1
In short: as §1

[8] = compound: NC1(c2ccc(-c3nc4ccn5c(=O)[nH]nc5c4cc3-c3ccccc3)cc2)CCC1
In short: as §1

[9] = compound: NCC(=O)Nc1ccc(-n2nc(C(F)(F)F)cc2-c2ccc3c(ccc4ccccc43)c2)cc1
In short: as §1

entinostat = compound: Nc1ccccc1NC(=O)c1ccc(CNC(=O)OCc2cccnc2)cc1 [entinostat]
In short: as §1

vorinostat = compound: O=C(CCCCCCC(=O)Nc1ccccc1)NO [vorinostat]
In short: as §1

citarinostat = compound: O=C(CCCCCCNC(=O)c1cnc(N(c2ccccc2)c2ccccc2Cl)nc1)NO [citarinostat]
In short: as §1

silmitasertib = compound: O=C(O)c1ccc2c(c1)nc(Nc1cccc(Cl)c1)c1ccncc12 [silmitasertib]
In short: as §1

[10] = compound: O=C1NC(=O)C(c2cnc3ccccn23)=C1c1cn2c3c(cc(F)cc13)CN(C(=O)N1CCCCC1)CC2
In short: as §1

[11] = compound: c1cc(OCCN2CCCCC2)cc(-c2n[nH]c3ccc(-c4nnc[nH]4)cc23)c1
In short: as §1

Sequence of UniProt Q8TAP8 (Q8TAP8 whole entry, looked up): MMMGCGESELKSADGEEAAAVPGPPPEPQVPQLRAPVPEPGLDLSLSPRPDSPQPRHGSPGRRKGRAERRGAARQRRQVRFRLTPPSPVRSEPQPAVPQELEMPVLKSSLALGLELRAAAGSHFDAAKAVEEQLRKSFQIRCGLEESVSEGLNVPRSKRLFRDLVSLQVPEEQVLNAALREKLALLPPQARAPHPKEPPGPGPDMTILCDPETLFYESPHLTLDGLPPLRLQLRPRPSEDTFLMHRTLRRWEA
Sequence of UniProt Q9NP80 (Q9NP80 whole entry, looked up): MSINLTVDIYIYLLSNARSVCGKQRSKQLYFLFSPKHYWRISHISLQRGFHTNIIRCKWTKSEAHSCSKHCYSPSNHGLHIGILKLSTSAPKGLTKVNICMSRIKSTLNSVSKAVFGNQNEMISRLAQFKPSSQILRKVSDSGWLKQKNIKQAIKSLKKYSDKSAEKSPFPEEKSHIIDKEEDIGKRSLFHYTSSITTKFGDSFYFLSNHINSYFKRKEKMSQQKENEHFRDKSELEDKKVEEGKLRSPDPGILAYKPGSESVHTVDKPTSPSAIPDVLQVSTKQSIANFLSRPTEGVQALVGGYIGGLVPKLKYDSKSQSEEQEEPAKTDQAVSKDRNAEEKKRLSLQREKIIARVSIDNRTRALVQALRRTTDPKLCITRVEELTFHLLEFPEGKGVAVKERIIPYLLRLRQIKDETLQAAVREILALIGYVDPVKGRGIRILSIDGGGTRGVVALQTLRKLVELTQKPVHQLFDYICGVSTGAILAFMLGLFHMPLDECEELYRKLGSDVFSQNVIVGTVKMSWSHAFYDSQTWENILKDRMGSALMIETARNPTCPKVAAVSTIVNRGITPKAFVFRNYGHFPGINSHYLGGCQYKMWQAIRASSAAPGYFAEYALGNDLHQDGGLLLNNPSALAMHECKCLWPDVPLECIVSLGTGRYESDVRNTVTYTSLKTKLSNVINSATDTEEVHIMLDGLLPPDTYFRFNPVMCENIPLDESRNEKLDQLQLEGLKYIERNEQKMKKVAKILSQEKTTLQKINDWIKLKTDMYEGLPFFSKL
Sequence of UniProt O15305 (O15305 whole entry, looked up): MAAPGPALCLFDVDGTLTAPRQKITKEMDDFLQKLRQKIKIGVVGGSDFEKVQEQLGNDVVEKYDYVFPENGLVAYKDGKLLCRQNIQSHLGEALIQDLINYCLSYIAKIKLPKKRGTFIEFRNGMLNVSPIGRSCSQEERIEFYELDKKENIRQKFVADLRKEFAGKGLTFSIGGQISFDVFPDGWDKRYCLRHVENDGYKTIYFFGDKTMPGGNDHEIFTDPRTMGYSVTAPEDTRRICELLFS
Sequence of UniProt Q8WUK0 (Q8WUK0 whole entry, looked up): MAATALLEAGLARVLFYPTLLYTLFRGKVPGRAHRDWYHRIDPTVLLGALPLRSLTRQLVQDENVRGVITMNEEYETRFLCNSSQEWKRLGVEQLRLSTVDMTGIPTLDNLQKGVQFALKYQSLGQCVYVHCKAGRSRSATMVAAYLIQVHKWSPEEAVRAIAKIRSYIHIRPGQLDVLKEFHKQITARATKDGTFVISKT
Sequence of UniProt Q16401 (Q16401 whole entry, looked up): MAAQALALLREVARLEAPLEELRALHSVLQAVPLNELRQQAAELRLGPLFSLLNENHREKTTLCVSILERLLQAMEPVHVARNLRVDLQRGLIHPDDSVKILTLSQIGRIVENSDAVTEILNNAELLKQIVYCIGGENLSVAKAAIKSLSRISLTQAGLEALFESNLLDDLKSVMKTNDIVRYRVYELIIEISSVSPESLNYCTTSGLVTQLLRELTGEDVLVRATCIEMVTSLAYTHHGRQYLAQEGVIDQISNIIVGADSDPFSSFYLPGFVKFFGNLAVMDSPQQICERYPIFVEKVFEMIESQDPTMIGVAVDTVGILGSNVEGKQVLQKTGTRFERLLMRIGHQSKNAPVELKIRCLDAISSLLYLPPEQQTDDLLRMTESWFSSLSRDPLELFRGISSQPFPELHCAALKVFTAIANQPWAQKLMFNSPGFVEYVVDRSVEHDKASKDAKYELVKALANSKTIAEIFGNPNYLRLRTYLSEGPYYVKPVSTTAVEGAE
Sequence of UniProt P13861 (P13861 whole entry, looked up): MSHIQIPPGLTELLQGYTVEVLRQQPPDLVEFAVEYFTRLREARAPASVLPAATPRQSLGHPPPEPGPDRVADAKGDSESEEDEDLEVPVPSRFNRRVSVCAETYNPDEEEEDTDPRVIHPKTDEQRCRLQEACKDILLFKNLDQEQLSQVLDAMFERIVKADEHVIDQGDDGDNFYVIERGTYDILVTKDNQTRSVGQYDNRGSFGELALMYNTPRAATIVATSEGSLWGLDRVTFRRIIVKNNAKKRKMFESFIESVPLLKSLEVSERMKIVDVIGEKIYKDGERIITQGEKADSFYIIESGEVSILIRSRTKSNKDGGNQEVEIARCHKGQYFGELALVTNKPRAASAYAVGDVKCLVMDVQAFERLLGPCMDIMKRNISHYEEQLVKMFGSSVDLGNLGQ
Sequence of UniProt Q8IWE5 (Q8IWE5 whole entry, looked up): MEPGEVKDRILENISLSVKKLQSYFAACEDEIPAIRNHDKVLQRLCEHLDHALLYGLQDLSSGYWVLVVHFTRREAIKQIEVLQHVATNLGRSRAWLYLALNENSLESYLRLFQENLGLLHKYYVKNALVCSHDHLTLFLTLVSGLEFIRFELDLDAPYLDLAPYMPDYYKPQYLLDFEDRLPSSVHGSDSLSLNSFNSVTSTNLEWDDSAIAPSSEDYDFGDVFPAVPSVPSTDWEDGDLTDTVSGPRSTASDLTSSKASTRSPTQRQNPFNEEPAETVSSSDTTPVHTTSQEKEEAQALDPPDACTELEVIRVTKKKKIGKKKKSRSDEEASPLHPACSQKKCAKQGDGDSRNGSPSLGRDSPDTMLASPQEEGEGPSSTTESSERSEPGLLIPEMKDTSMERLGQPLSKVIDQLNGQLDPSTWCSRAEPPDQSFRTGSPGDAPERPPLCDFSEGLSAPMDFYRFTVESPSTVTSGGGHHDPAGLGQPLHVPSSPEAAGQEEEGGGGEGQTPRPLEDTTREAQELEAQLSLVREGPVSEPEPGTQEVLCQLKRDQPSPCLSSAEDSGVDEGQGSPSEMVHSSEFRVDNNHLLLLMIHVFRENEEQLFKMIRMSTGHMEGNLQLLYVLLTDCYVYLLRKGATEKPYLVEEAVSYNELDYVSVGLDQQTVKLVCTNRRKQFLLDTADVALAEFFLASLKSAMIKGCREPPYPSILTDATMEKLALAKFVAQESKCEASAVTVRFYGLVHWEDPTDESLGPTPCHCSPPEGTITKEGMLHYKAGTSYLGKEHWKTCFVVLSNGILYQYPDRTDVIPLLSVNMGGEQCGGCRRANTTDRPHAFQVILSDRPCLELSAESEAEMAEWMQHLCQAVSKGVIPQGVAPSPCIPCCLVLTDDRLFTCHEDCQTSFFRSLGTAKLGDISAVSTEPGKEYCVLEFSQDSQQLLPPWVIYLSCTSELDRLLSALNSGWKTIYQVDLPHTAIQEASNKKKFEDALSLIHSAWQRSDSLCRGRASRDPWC
Sequence of UniProt Q5MIZ7 (Q5MIZ7 whole entry, looked up): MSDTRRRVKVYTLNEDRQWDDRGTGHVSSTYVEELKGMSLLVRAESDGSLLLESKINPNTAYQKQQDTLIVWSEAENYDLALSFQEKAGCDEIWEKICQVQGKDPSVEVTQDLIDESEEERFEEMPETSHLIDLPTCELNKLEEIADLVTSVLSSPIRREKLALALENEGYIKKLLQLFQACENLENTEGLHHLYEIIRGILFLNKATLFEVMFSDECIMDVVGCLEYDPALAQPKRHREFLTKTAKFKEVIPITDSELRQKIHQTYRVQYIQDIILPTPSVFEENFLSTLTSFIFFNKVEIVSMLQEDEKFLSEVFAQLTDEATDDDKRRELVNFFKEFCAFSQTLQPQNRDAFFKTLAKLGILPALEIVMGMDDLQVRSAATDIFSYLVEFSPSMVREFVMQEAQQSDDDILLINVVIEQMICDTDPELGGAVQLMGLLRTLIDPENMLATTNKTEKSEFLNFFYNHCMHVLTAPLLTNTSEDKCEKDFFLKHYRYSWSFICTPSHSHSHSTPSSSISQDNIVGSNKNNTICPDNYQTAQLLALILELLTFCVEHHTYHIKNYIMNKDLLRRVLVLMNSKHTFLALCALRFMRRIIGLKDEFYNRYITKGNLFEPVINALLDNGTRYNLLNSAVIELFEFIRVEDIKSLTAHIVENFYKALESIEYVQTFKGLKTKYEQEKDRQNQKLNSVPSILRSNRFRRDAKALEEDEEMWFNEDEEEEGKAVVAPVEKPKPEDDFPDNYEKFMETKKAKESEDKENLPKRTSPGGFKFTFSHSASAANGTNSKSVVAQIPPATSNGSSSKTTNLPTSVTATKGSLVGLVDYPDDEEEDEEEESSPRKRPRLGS
Sequence of UniProt Q8WWY3 (Q8WWY3 whole entry, looked up): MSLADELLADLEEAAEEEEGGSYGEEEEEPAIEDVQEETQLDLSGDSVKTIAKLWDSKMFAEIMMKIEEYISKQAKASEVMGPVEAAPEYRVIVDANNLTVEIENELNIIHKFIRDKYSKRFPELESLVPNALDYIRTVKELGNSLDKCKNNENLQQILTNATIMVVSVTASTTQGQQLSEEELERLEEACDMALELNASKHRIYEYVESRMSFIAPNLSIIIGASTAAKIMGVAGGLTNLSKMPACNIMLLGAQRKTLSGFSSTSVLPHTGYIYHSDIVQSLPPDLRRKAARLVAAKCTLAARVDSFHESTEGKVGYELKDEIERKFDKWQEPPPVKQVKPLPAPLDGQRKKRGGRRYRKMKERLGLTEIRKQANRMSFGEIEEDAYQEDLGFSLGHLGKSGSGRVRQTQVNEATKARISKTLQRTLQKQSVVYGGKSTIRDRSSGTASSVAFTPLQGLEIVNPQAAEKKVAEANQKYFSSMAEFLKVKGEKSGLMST

| Target | log2 fold change (bafetinib) | log2 fold change [1] | log2 fold change (nilotinib) | log2 fold change [2] | log2 fold change (dasatinib) | log2 fold change [3] | log2 fold change [4] | log2 fold change [5] | log2 fold change (tipifarnib) | log2 fold change (mubritinib) | log2 fold change [6] | log2 fold change [7] | log2 fold change [8] | log2 fold change [9] | log2 fold change (entinostat) | log2 fold change (vorinostat) | log2 fold change (citarinostat) | log2 fold change (silmitasertib) | log2 fold change [10] | log2 fold change [11] |
| --- | --- | --- | --- | --- | --- | --- | --- | --- | --- | --- | --- | --- | --- | --- | --- | --- | --- | --- | --- | --- |
| PPP1R35 (UniProt Q8TAP8) | -0.039 | 0.058 | 0.008 | -0.031 | -0.04 | -0.095 | -0.024 | -0.042 | -0.022 | 0.065 | 0.054 | -0.004 | -0.037 | -0.002 | -0.06 | -0.089 | -0.058 | 0.003 | 0.002 | -0.001 |
| PPP4R3B (UniProt Q5MIZ7) | -0.054 | 0.116 | -0.032 | -0.006 | -0.03 | -0.013 | 0.037 | 0.054 | -0.041 | 0.006 | -0.068 | -0.082 | -0.069 | -0.079 | 0.047 | 0.089 | 0.086 | 0.077 | -0.1 | 0.087 |
| POMK (UniProt Q9H5K3) | -0.057 | 0.067 | -0.032 | -0.029 | -0.05 | 0.016 | 0 | 0.034 | -0.044 | -0.126 | 0 | 0.058 | -0.173 | -0.044 | 0.045 | 0.04 | 0.105 | 0.101 | 0.017 | -0.303 |
| PRPF31 (UniProt Q8WWY3) | -0.012 | 0.01 | -0.037 | -0.572 (active) | -0.274 | -0.387 | 0.055 | 0.053 | -0.031 | -0.014 | -0.076 | -0.138 | -0.241 | -0.065 | 0.071 | 0.182 | 0.042 | -0.038 | -0.194 | -0.038 |
| PNPLA8 (UniProt Q9NP80) | -0.04 | -0.13 | 0.036 | -0.026 | -0.055 | 0.038 | 0.036 | -0.063 | 0.053 | 0.095 | -0.035 | 0.007 | -0.038 | -0.038 | -0.031 | 0.111 | 0.049 | -0.036 | -0.017 | -0.052 |
| PSMD5 (UniProt Q16401) | -0.09 | 0.006 | -0.015 | -0.026 | -0.026 | 0.006 | 0.018 | 0.002 | -0.05 | 0.023 | -0.001 | 0.009 | -0.094 | -0.009 | 0.01 | 0.008 | 0.033 | 0.038 | -0.032 | -0.009 |
| PMM2 (UniProt O15305) | -0.098 | 0.003 | -0.291 (active) | -0.054 | -0.018 | -0.015 | 0.035 | 0.013 | 0.018 | 0.028 | 0.022 | 0.01 | 0.016 | -0.024 | -0.004 | 0.007 | 0.024 | -0.001 | -0.05 | -0.02 |
| PSMB4 (UniProt P28070) | 0.051 | -0.052 | 0 | 0.063 | 0.076 | -0.015 | -0.03 | 0.014 | 0.047 | 0.009 | 0.029 | -0.01 | 0.068 | 0.01 | -0.036 | -0.019 | 0.008 | 0.002 | 0.022 | -0.014 |
| PLEKHM2 (UniProt Q8IWE5) | -0.09 | -0.024 | -0.054 | -0.002 | -0.072 | -0.077 | 0.001 | -0.08 | -0.028 | 0.096 | 0.01 | -0.102 | -0.315 (active) | -0.107 | 0.024 | 0.072 | 0.109 | -0.058 | -0.009 | -0.125 |
| PPP1R12A (UniProt O14974) | -0.041 | -0.02 | -0.027 | -0.302 | -0.108 | -0.118 | -0.002 | 0.02 | -0.023 | 0.07 | -0.428 (active) | -0.358 | -0.137 | -0.012 | 0.041 | 0.017 | 0.078 | 0.051 | -0.01 | -0.369 |
| PRKAR2A (UniProt P13861) | 0.029 | 0.007 | 0.139 | -0.606 (active) | -0.055 | -0.026 | 0.07 | 0.102 | 0.004 | 0.042 | -0.502 (active) | -0.071 | -0.002 | -0.039 | 0.025 | -0.012 | 0.002 | 0.051 | 0.002 | -0.028 |
| PTPMT1 (UniProt Q8WUK0) | -0.16 | -0.003 | 0.069 | -0.013 | -0.138 | 0.029 | -0.056 | -0.132 | 0.026 | -0.006 | -0.087 | -0.264 | -0.263 | -0.166 | 0.073 | 0.049 | 0.014 | 0.032 | -0.015 | -0.082 |
| PEX13 (UniProt Q92968) | -0.159 | 0.106 | -0.046 | 0 | 0.014 | 0.035 | -0.071 | -0.075 | -0.027 | 0.042 | -0.03 | -0.086 | -0.101 | -0.034 | -0.051 | -0.195 | 0.023 | 0.025 | 0.026 | -0.015 |
